Screening results as filed in PubChem.
CHT allo act – allosteric activators of human choline transporter CHT; Q9GZV3; CHT-expressing cells, membrane potential dye, choline EC20; hits give high values; LV-AA mutant CHT in HEK293 cells; B-score at 10 µM; 310,000 compounds, 0.49% hits; AID 488977;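 active = initial fluorescence not abnormally high and integrated response B-score, plate-corrected, over 3 SD above library mean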
ANO1 block – blocks the mouse calcium-activated chloride channel TMEM16A; normalized B-score (activity score, 25-100; higher = stronger inhibition) at 10 µM; Q8BHY3; HEK293 TMEM16A/YFP iodide influx fluorescence, ionomycin; 310,000 compounds, 1.2% hits; AID 588511;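 active = ratio plate-corrected score three or more library SD toward inhibition, starting fluorescence score within five deviations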;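 also: score derived from kinetic fluorescence span divided by baseline fluorescence per well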
CHT inh – human CHT choline transport inhibition. Q9GZV3. CHT-expressing cells, membrane potential dye, choline response; hits give low values. B-score at 10 µM. 310,000 compounds, 0.86% hits. AID 488975;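 active = B-score over 3 SD under the library average, and starting fluorescence ratio not unusually high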;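 also: choline stimulus applied at its EC90 after an EC20 pre-addition; B-score computed on integrated fluorescence ratio after choline addition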
TMEM16A act – mouse TMEM16A channel activation, primary screen; B-score at 10 µM; HEK293 TMEM16A/YFP-H148Q/I152L, iodide quench fluorescence; hits give low values; 340,000 compounds, 0.3% hits;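 active = fluorescence-ratio B-score plate-corrected deviation score at least 3 library SD below zero, with starting fluorescence score within 5 deviations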;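 also: channel opened by trigger with iodide after compound preincubation; score built on the fluorescence ratio of max minus min over baseline; more negative score means more quench and so TMEM16A activation or potentiation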
TMEM16A reconf – TMEM16A (mouse) chloride channel inhibition, re-confirmation. HEK293 TMEM16A/YFP-H148Q, iodide quench fluorescence; ionomycin added to raise cell calcium. AID 652189. inhibition, % at 10 µM. 2,300 compounds, 39% hits. shares compounds with ANO1 block;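 active = mean duplicate percent inhibition, scaled so buffer wells are 0 and the reference blocker 100, over three buffer SD above buffer mean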
HEK293 Ca mobil – alters calcium mobilization in TMEM16A HEK293 cells, counter-screen; TMEM16A/YFP HEK293, Fluo4 calcium mobilization; shares compounds with ANO1 block; calcium response (% of ionomycin), % at 10 µM; 2,300 compounds, 2% hits;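 active = duplicate-averaged calcium signal over 20% of the ionomycin maximum, relative to buffer baseline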;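 also: each well's signal is peak minus trough fluorescence divided by its pre-addition baseline; 0% = buffer wells and 100% = ionomycin wells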
YFP-HEK293 quench – parental YFP-HEK293 iodide quench counter-screen activity; YFP ratio F(max-min)/F0 at 10 µM; ionomycin; 2,300 tested, under 10 active; shares compounds with ANO1 block; AID 652233;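 active = yellow fluorescent protein signal ratio exceeding the buffer control mean by over 5 SD of those controls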;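 also: ratio is mean of duplicate wells from kinetic YFP trace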
ClC-1 rat inh – blocks the rat ClC-1 voltage-dependent chloride channel; shares compounds with ANO1 block; ratio percent, % at 10 µM; CHO ClC-1-YFP, iodide influx fluorescence quench; iodide control reads 0, buffer control 100; 2,300 tested, under 10 active;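 active = duplicate-mean ratio percent above the mean of iodide-only control wells, which defines zero, plus 5 of their SD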;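 also: higher percent means stronger block of ClC-1 iodide influx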
Target sequence (P35524 whole entry, looked up): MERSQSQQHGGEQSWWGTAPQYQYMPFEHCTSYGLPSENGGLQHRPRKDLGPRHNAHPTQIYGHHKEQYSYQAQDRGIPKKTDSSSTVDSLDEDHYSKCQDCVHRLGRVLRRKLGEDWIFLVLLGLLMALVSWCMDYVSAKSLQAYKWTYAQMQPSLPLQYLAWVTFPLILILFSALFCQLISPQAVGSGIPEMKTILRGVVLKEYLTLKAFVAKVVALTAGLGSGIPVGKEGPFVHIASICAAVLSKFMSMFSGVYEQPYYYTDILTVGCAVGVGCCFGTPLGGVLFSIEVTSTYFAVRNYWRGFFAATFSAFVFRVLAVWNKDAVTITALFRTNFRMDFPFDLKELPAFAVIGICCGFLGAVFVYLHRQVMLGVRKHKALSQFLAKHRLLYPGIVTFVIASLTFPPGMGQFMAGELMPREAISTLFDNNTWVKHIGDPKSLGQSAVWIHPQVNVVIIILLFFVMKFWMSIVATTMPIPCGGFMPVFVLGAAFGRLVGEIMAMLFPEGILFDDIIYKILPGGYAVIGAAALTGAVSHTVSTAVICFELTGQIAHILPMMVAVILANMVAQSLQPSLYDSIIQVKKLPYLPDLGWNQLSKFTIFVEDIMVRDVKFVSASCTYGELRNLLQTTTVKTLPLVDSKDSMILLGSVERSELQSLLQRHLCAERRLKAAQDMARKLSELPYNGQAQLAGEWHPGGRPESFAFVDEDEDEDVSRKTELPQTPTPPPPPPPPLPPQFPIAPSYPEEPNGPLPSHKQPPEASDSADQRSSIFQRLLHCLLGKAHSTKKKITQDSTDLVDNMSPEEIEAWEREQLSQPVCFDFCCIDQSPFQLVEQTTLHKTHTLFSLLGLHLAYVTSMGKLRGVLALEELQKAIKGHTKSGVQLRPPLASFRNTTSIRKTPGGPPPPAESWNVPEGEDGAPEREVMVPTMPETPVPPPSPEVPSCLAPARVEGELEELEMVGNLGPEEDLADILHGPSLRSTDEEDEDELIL
Numbers without * were called inactive; i = inactive; x = not tested or not shown. Most compounds without a hit are left out; they make up all but 2.4% or so of the library.

SMILES	CHT allo act	ANO1 block	CHT inh	TMEM16A act	TMEM16A reconf	HEK293 Ca mobil	YFP-HEK293 quench	ClC-1 rat inh
Cc1ncoc1C(=O)N1CCc2c([nH]c3ccccc23)C1c1ccccc1F (stereo unspecified)	i	i	i	i	x	x	x	x
C#CCN(C(=O)c1cc(COc2cccc(C(F)(F)F)c2)on1)C1CCCCC1	i	100*	i	i	54%*	i	-0.99	-18
Cc1nn(-c2ccccc2)c2c1C(c1ccc([N+](=O)[O-])cc1)N1C(=N2)C(=O)Nc2ccccc21 (stereo unspecified)	i	i	i	i	x	x	x	x
Cc1cc[n+](CC[n+]2ccc(C)cc2)cc1	i	i	i	i	x	x	x	x
O=[N+]([O-])c1cc(C(F)(F)F)ccc1NCCc1c[nH]c2ccc(O)cc12	i	25*	i	i	i	i	-1	-11
Cc1ccc(S(=O)(=O)NC(C)(C)CN2CCc3ccccc3C2)cc1	i	i	i	i	x	x	x	x
Cc1cc(C(=O)NCC(=O)OCC(=O)Nc2ccc(OC(F)F)cc2)ccc1[N+](=O)[O-]	i	25*	i	i	i	i	-1.2	-2
Cc1cc(C(=O)CSc2nc3ccccc3[nH]2)c(C)n1CC1CCCO1 (stereo unspecified)	i	25*	i	i	i	i	-1.2	-30
COc1ccc(C)cc1NC(=O)CSc1nnc(COc2ccc(C)cc2)n1Cc1ccco1	i	25*	i	i	i	i	-1.1	-14
CCC(Oc1ccccc1)C(=O)Nc1cc(C(F)(F)F)ccc1N1CCOCC1 (stereo unspecified)	i	i	i	i	x	x	x	x
CCCCC(CCC(=O)Nc1ccc(C(=O)OC)cc1)C(=O)O (stereo unspecified)	i	i	i	i	x	x	x	x
O=C(NC1CCCC1)C(c1ccncc1)N(C(=O)c1csnn1)c1cccc(F)c1 (stereo unspecified)	i	i	i	i	x	x	x	x
O=C(O)c1cc(-c2ccc(Cl)cc2)n(-c2ccc(F)cc2)n1	i	i	i	i	x	x	x	x
O=C(COC(=O)CCNS(=O)(=O)c1cccc(C(F)(F)F)c1)NC(=O)NC1CCCCC1	i	25*	i	i	24%*	i	-1.3	-10
CN(Cc1nccs1)C(=O)c1cc(COc2cccc3cnccc23)on1	i	i	i	i	x	x	x	x
CNC(=S)N1N=C(c2ccc(OC)cc2)CC1c1ccccc1Cl (stereo unspecified)	i	25*	i	i	45%*	i	-0.9	-6
CN1Cc2sc(NC(=S)NC(=O)c3ccccc3)c(C#N)c2CC1(C)C	i	i	i	i	x	x	x	x
O=C(COc1ccc(Cl)cc1)Nc1ccc(Cc2ccncc2)cc1	i	25*	i	i	17%*	i	-1	-4
Cc1c(NC(=O)CSc2ccc(Cl)cc2)cccc1-c1nc2ncccc2o1	i	25*	i	i	20%*	i	-0.9	-10
COc1cccc(C(=O)NC(c2ccccc2)C2CCCC2)c1 (stereo unspecified)	i	i	i	i	x	x	x	x
CCc1ccccc1NC(=O)CCS(=O)(=O)c1ccc(Br)cc1	i	i	i	i	i	i	-0.97	-6
Cc1cccc2sc(NNC(=O)c3ccc(S(=O)(=O)N4CC(C)CC(C)C4)cc3)nc12 (stereo unspecified)	i	25*	i	i	26%*	i	-0.97	-9
Cc1cc(N)ccc1NC(=O)c1ccccc1	i	100*	i	i	i	i	-1.1	-6
CCOc1ccccc1NC(=O)NC(C)c1ccc2c(c1)OCO2 (stereo unspecified)	i	i	i	i	x	x	x	x
C/C(=N\NC(=S)NCCc1ccccc1)c1ccc(O)cc1O	i	25*	i	i	23%*	i	-1.2	0
SMILES	CHT allo act	ANO1 block	CHT inh	TMEM16A act	TMEM16A reconf	HEK293 Ca mobil	YFP-HEK293 quench	ClC-1 rat inh
Cc1cnc(NC(=O)c2ccc(F)c(S(=O)(=O)N3CCOCC3)c2)s1	x	x	x	i	x	x	x	x
CC1OC2(C)OC(=N)C1(C#N)C(C#N)(C#N)C2c1ccccc1 (stereo unspecified)	i	i	i	i	x	x	x	x
CNC(=O)C(=O)NCCc1ccc(Cl)cc1	i	i	i	i	x	x	x	x
CCN(CCCNC(=O)c1c(C)cc(=O)oc1C)c1ccccc1	i	25*	i	i	i	i	-1.2	-10
N#CCCOC1(C#CCN2CCCC2)CCCCC1	i	i	i	i	x	x	x	x
COc1ccc(NC(=O)COc2cc(C)cc(C)c2)cc1S(=O)(=O)N1CCCCC1	i	25*	i	i	i	i	-0.89	-20
O=C(CC1Sc2ccccc2NC1=O)OCc1cc(=O)oc2cc(O)ccc12 (stereo unspecified)	i	25*	i	i	32%*	i	-0.7	-22
COc1cc(C(=O)Oc2cccc(Nc3ncnc4ccccc34)c2)cc(OC)c1OC	i	100*	i	i	22%*	i	-1.1	-22
O=C(Nc1ccccc1)Nc1ccncc1	i	i	i	i	x	x	x	x
CCCOc1ccc(-c2nc(SCc3ccccc3)[nH]c(=O)c2C#N)cc1OC	i	100*	i	i	30%*	i	-1.1	-4
CCOC(=O)c1c(CS(=O)(=O)c2ccccc2)n(C)c2cc(Br)c(O)c(CN(C)C)c12	i	i	i	i	x	x	x	x
COC(=O)Cc1nnc(NC(=O)C(C)C)s1	i	25*	i	i	i	i	-0.82	-10
O=C(NC1CCCC1)C(Cc1ccccc1)n1cccc1 (stereo unspecified)	i	i	i	i	x	x	x	x
CCCCOc1ccccc1Cn1c(=O)oc2ccc(C)cc21	i	100*	i	i	i	i	-1.2	-8
COc1cc2ncnc(NCc3ccccc3)c2cc1OC	i	i	i	i	x	x	x	x
